Bioassay records: PubChem BioAssay, National Center for Advancing Translational Sciences (NCATS)
Pf Dd2 growth = qHTS Primary assay for Inhibitors of Plasmodium falciparum Dd2 growth in vitro; P. falciparum Dd2 growth, SYBR Green, 72 h; Potency, µM (titrated, usually from 28.9 µM), inactives show top-dose activity, negative = inhibition, most hits filed as inhibitors; 4.3% of 120,000 active; active = well fitted inhibition curve with a large enough effect;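 also: plate controls were DMSO vehicle for no effect and reference drug for full effect; nearly all actives have a fitted effect of over 65% in size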
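Infected erythrocytes (Dd2, 0.3% parasitemia, 2.5% hematocrit final) are added to compound in RPMI-1640/Albumax II medium, grown 72 h at 37C in low oxygen, then lysed with saponin/Triton-X containing SYBR Green and read by fluorescence.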
* marks the source's active call; other numbers are inactive results; i = inactive; [ ] = another dose, or the depositor's remark. This excerpt belongs to a sample that is enriched for hits. Potency is read from the fitted curve at half-maximal effect.

SMILES | Pf Dd2 growth
Cn1cc(S(=O)(=O)N2CCCCCC2)cc1C(=O)N1CCN(c2ccccc2F)CC1 | i
CCOc1ccc(NC(=O)c2cc(S(=O)(=O)NC3CCCC3)ccc2F)cc1 | -18%
O=C(COc1ccc(-c2nnc3n2CCCC3)cc1)NCc1ccc2c(c1)OCO2 | 10µM*
O[C@@H]1C[C@@H](c2nc(Cc3ccc(F)cc3Cl)no2)N(Cc2ccc(OC(F)(F)F)cc2)C1 | 7.9µM*
CC(=O)N1CCCn2nc(C)c(-c3ccccc3OCc3ccccc3)c21 | i
Cc1c(C(=O)N2CCCC2)oc2c1-c1nn(CC(=O)NCc3cccc(F)c3)cc1CC2 | -25%
CCOc1ccc(-n2c(SCC(=O)NCC3CCCO3)nc3c([nH]c4ccccc43)c2=O)cc1 (centres undefined) | 1%
COCCNC(=O)CN1CN(c2ccccc2)C2(CCN(C(=O)NC3CCCCC3)CC2)C1=O | i
O=C(NCCOc1ccccc1)c1ccc2c(c1)OCCN(c1ccccc1)C2 | -12%[44.1 µM]
O=C(C1CCCC1)N1CC2(CCN(CC3CC3)C2)Cc2ccccc21 (centres undefined) | 8.9µM*
Cc1cccc(OCCc2noc(C3CCN(C(=O)c4cn[nH]c4)C3)n2)c1 (centres undefined) | -16%
CN(C)c1ncnc2sc3c(c12)CCN(Cc1ccco1)C3 | 4µM*
Cc1ccc(-n2nc(C)c([C@@H]3C=C[C@@H](N)C3)c2C)cc1Cl | i
COCCN1C(=O)c2ccccc2C(C(=O)Nc2nnc(C)s2)C12CCCCC2 (centres undefined) | -16%
CCNC(=O)[C@@H]1C[C@H](NC(=O)Cc2cccc(F)c2F)CN1C1CCCC1 | -7%
O=C(Nc1ccc(Oc2ccccc2)cc1)N[C@H]1CO[C@H]2[C@@H]1OC[C@@H]2Nc1nccc(-c2ccc(-c3ccccc3)cc2)n1 | 3%
COc1ccccc1N1CCN(CCCNC(=O)c2cnn(-c3cccc(Cl)c3)c2C2CCN(C(=O)OC(C)(C)C)CC2)CC1 | 2µM*
FC(F)(F)c1ccnc(N2CCOCC3(CN(Cc4ccccc4)C3)C2)n1 | -23%[44.1 µM]
CCOc1cccc(-c2nc(C(=O)NCc3ccc4c(c3)OCO4)cs2)c1 | -4%
O=C1c2c(nc(CN3CCC(F)(F)CC3)n2Cc2ccccc2)NCCN1Cc1cccc(Cl)c1 | -27%
Cc1ccc(-c2ncc(C(=O)Nc3ccc(F)c(F)c3)c(-c3ccncc3)n2)cc1 | -22%
CN(C)c1nc2c(c(=O)[nH]1)CCN(Cc1cc(F)ccc1F)CC2 | 19%[5.79 µM]
COc1cccc(C2NC(=O)c3n[nH]c(-c4cccs4)c32)c1 (centres undefined) | -14%
O=C1N[C@@H]2CCN(C(=O)c3cccnc3)[C@@H]2C(=O)N1c1ccc(Oc2ccccc2)cc1 | -18%[44.1 µM]
COCC(=O)N1CCc2nc(C(C)C)nc(-c3ccc(OC)cc3)c2CC1 | -11%
SMILES | Pf Dd2 growth
Cc1nn2c(c1-c1ccccc1OCc1ccccc1)N(C(=O)CCc1cccnc1)CCC2 | i
CC(C)(C)CN1CCOC[C@H]1c1ncc(-c2ccc(Cl)cc2)[nH]1 | -3%[44.1 µM]
O=C(Cc1ccc(Cl)cc1)N1CCc2n[nH]c(=O)n2CC1 | 21%
N#Cc1ccc(C(=O)N2CCN(S(=O)(=O)c3ccc(F)cc3)[C@@H](C(=O)N[C@H]3CCCNC3=O)C2)cc1 | 0%
Cc1cc(C)cc(NC(=O)CSc2nc3c([nH]c4ccccc43)c(=O)n2-c2ccc(F)cc2)c1 | 10µM*
Cc1ccccc1CNC(=O)C1CCCN(Cc2ccncc2)CCC(=O)NCC1 (centres undefined) | -16%
COc1ccc(C(=O)NC2CCN(C(=O)N3CC4CC(C3)[C@H]3CCCC(=O)N3C4)CC2)c(OC)c1 (some centres undefined) | -27%
CCOC(=O)c1c(NC(=O)/C=C/c2ccc(OC)c(OC)c2)sc(C(C)=O)c1C | 40%
CCc1ccc(NC(=O)CN(c2ccc(C)cc2)S(=O)(=O)c2c(C)nn(C)c2C)cc1 | -13%
Cc1cc(Oc2nc3ccccn3c(=O)c2/C=C(\C#N)c2nc3ccccc3s2)ccc1Cl | i
COc1ccc(C(=O)N[C@@H]2CN(c3ccncn3)C[C@H]2CO)cc1 | 16%
O=C(N1CCN(S(=O)(=O)c2cccnc2)CC1)N1CC2CC(C1)[C@H]1CCCC(=O)N1C2 (some centres undefined) | -9%
Cc1nc(C)c(C(=O)N2CCCC(c3nn(C)c(=O)n3C3CCCC3)C2)s1 (centres undefined) | 15%
O=S(=O)(c1ccccc1)c1nc(-c2ccc(F)cc2)oc1NCc1ccccc1 | -10%
COc1ccccc1-c1nc(C(=O)NC2CC2)n2ccncc12 | -19%[44.1 µM]
N#Cc1cc([N+](=O)[O-])ccc1NC(=O)c1cccn(Cc2cccc(F)c2)c1=O | 14%
Cc1cc2ncc(C(=O)NCc3ccc(C)o3)cn2n1 | 0%[44.1 µM]
Cc1cc(C)c(NC(=O)C(C)n2c(=O)cc(-c3ccccc3)c3c(C)nn(C)c32)c(C)c1 (centres undefined) | 20%
O=C1NC2(CCN(C(=O)c3ccc4c(c3)OCO4)C2)Oc2ccccc21 (centres undefined) | -19%
CCOc1nccnc1NC1CCN(C(=O)c2ccc(C)s2)CC1 | 37%[5.79 µM]
O=C(NC1CC1)c1ccccc1OC1CN(Cc2ccc(F)cc2F)C1 | -20%
COc1ccc(C(=O)N[C@@H]2C=C[C@@H](c3c(C)nn(-c4ccc(C(F)(F)F)cc4)c3C)C2)cc1 | -7%
COC(=O)C1=C(C)N=C2SC=C(CC(=O)NC3CC3)N2C1c1ccc(C)cc1C (centres undefined) | i
CCOC(=O)N1CCN(C(=O)c2ccc3c(c2)N(Cc2ccccc2F)C(=O)c2ccccc2S3=O)CC1 (centres undefined) | i
Cc1cccc(NC(=O)c2ccc(F)c(S(=O)(=O)N3CCC4(CC3)OCCO4)c2)c1 | -1%
SMILES | Pf Dd2 growth
O=C([C@@H]1C[C@H](F)CN1C(=O)c1ccco1)N1CCCCC1 | 24%
O=C(C1CCCCC1)N1CC[C@H](c2nc3ccccc3s2)C1 | -26%[44.1 µM]
O=C(c1ccccc1F)N1CCC12Cc1ccccc1NC2=O (centres undefined) | -10%[44.1 µM]
COc1ccc(NC(=O)CCNS(=O)(=O)c2cccc3nsnc23)cc1 | 10%
COc1ccc2c(c1)c1c(c(=O)n(-c3cccc(C)c3)c(=O)n1CC(=O)Nc1c(C)cc(C)cc1C)n2C | 20%
COc1cccc(-c2nc3c(c(SCc4ccccc4Cl)n2)Cc2c(CO)cnc(C)c2O3)c1 | 2%
CN(C1CCc2ccccc21)S(C)(=O)=O (centres undefined) | 23%[44.1 µM]
Cn1ccnc1C(=O)N1C[C@@H](COCC2CC2)[C@H](c2ccccn2)C1 | -6%
C[C@@H]1C(=O)O[C@H]2[C@H]1CC[C@@]1(C)Cc3sc(NC(=O)c4ccc(F)c(Cl)c4)nc3[C@@H](C)[C@H]21 | 11µM*
CCCSCCCNC(=O)C1CCN(C(=O)c2cc3sccc3n2C)CC1 | 14µM*
COc1ccc(Cc2nc3ccc(C(=O)NCCN4CCOCC4)cc3o2)cc1 | -6%
CCOC(=O)C1(Cc2ccccc2C)CCCN(Cc2cn(CC(N)=O)c3ccccc23)C1 (centres undefined) | 14µM*
O=C(CCn1cnnn1)Nc1ccccc1 | -2%
C#CCN(C)CC[C@@H]1CC[C@H](O)[C@@H](C(=O)N(C)Cc2ccccc2)O1 | -12%[44.1 µM]
CCO[C@H]1CN(Cc2ccc(OC)c(OCc3cccc(F)c3)c2)C[C@@H]1O | 13µM*
CCC[C@@H]1CN(c2nc(SC)ncc2C(=O)OCC)C[C@H]1N(C)C | 13µM*
CCOC(=O)c1cnc2c(ccc3ccccc32)c1Nc1ccc(OC)c(OC)c1 | 3.5µM*
CC(NC(=O)C1CCN(C(=O)c2ncn3c2COC(c2ccc(F)cc2)C3)CC1)c1ccc(F)cc1 (centres undefined) | -18%
O=C(NCC1CN(Cc2ccncc2Cl)CC12CN(c1ccccc1)C2)c1ccccc1 (centres undefined) | -3%
COc1cc2c(cc1OC)C(CNC(=O)c1cccs1)N(C(=O)Nc1ccccc1F)CC2 (centres undefined) | i
Cn1cc(CN2CCN(c3cnccn3)CC2)c(-c2ccc(C3CCCCC3)cc2)n1 | 10µM*
